Experimental data from PubChem BioAssay.
Measured potencies and affinities stand elsewhere. Activity calls are given as the source filed them. The limit is not given here; nearly all actives have IC50 up to about 0.91 µM.

molecular target: Calcium-dependent protein kinase 4 (Plasmodium falciparum (isolate 3D7)) (UniProt Q8IBS5); test: PfCDPK4 kinase inhibitors, biochemical, TCAMS library (AID 1159588); conditions: recombinant PfCDPK4, Kinase-Glo ATP depletion luminescence
Sequence (Q8IBS5 whole entry, looked up): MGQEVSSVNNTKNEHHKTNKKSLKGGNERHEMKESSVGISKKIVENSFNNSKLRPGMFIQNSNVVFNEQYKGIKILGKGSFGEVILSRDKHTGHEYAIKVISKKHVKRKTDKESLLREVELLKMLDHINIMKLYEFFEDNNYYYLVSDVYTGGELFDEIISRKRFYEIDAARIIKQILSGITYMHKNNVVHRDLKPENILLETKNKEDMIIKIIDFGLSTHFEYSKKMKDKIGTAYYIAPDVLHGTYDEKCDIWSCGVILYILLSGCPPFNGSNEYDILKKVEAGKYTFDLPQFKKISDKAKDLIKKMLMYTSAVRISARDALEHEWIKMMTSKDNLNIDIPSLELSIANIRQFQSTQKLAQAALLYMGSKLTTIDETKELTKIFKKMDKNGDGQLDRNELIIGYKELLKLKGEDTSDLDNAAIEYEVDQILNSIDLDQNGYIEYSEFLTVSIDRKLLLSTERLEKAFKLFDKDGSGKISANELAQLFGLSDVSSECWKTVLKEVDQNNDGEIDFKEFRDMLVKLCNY

outcome, inactive:
O=c1cc(NC[C@@H]2CCC[C@@H]2NCc2ccc(Cl)c(Cl)c2)[nH]c2ccccc12, O=C(NCCN1CCN(S(=O)(=O)c2ccc(OC3CCNCC3)c(Br)c2)CC1)c1ccc(Cl)c(Cl)c1, CCc1ccc(N2C(N)=NC(N)=NC2(C)C)cc1, CN1CCN(c2ccnc3ccc(NC(=O)Nc4ccc5c(c4)CCCC5=O)cc23)CC1, CCOC(=O)c1[nH]c2ccc(F)cc2c1NC(=O)CN1CCN(c2cccc(C(F)(F)F)c2)CC1, COc1ccc(CN2CCCN(Cc3cccc(C(=O)Nc4ccc(C)c(F)c4)c3)CC2)cc1, O=C(NCCCCN1CCC(c2ccc3ccccc3c2O)CC1)c1ccc(-c2ccc(Cl)cc2)cc1, CN(C)Cc1ccc(-c2cc3ncnc(Nc4ccc(OCc5cccc(F)c5)c(Cl)c4)c3s2)[nH]1, CN(C)CCN(C)Cc1ccc(-c2ccc(NC(=O)c3cccc(Cl)c3)cc2)cc1, COc1cc(NC(=O)c2ccc3oc4ccccc4c3c2)ccc1OCCN1CCCCC1, COc1ccc(CN(C)CCOc2ccc(NC(=O)c3cccc4c(=O)cc(-c5ccccc5)[nH]c34)cc2)cc1OC, CC(=O)Nc1ccc(Nc2c3ccccc3nc3ccccc23)cc1, CN1C(=O)C(=O)N(CCCCCON=C(N)N)C1=S, CCN1CCN(CCCNc2ccnc3cc(Cl)ccc23)CC1, CS(=O)(=O)CCNCc1cccc(-c2cc3c(Nc4ccc(OCc5ccccc5)cc4)ncnc3cn2)c1, COc1ccc(CNCc2ccc(-c3ccc(-c4nc5ccc(C(F)(F)F)cc5[nH]4)cc3)cc2)cc1, Cc1cc(-c2cccc3c(C(=O)N4CCc5cc6nccc(N7CCN8CCC[C@H]8C7)c6cc54)cccc23)cc(C)n1, Nc1nc2c(ncn2COC2COP(=O)(O)OC2)c(=O)[nH]1 (stereo not given), O=C(CCN(Cc1ccco1)c1nc(-c2ccc(F)cc2)nc2ccccc12)NC1CC1, O=C(Nc1cccc(-c2ccc(-c3nc4ccc(C(F)(F)F)cc4[nH]3)cc2)c1)Nc1ccc(F)c(F)c1F, Cc1nc(N)nc(N)c1C#CC1CCCC1, Cn1ncc2ccc(Nc3nccc(-c4ccc5c(c4)c(N)nn5C)n3)cc21, Clc1ccccc1CNc1noc(-c2sccc2Br)n1, CN1CCC(Oc2cc(CN3CC[C@H](NC(=O)c4ccc(Cl)c(Cl)c4)C3)ccc2I)C1 (stereo not given in full), CCc1cn2c3c(cc(C(=O)N[C@@H](Cc4ccccc4)[C@H](O)CNC4CCCCC4)cc13)N(CC)S(=O)(=O)CC2, CN1CCN(c2nc(NCCNc3ccc([N+](=O)[O-])cc3)c3ccccc3n2)CC1, O=S(=O)(NCCN1CCCC1)c1ccc(-c2ccc(CN3Cc4ccccc4C3)cc2)s1, CSc1c(CNCCCNc2cc(=O)c3ccccc3[nH]2)[nH]c2ccccc12, CN1CCC(NCc2ccc(-c3cccc(S(=O)(=O)NCc4ccccc4)c3)cc2)CC1, COc1ccc(-c2ccnc(-c3cccc(-c4ccccn4)n3)c2)cc1, CC1CN(c2ccc(C(=O)NCC3CC3)cc2NC(=O)OCc2ccccc2)CC(C)O1 (stereo not given), Cc1noc(=O)c2ccc(NC(=O)C(O)(CSc3ccccc3)CC(C)C)cc12 (stereo not given), CCCCOP(=O)(COc1ccc(CCN(CC(O)COc2cccc3[nH]c4ccccc4c23)CC(O)COc2cccc3[nH]c4ccccc4c23)cc1)C1CCCCC1 (stereo not given), COc1ccc(NC(=O)Nc2cccc(-c3ccncc3)c2)cc1N1CCN(C)CC1, CC(=O)c1c[nH]c2ccc(/C=C/C(=O)NC3CCC(CCN4CCc5ccc(C#N)cc5CC4)CC3)cc12 (stereo not given), c1ccc(COc2ccnc(NCCCOc3cccc(CN4CCCCC4)c3)c2)cc1, Cc1cccc(OCC(=O)Nc2cccc(NC(=O)COc3cccc(C)c3)n2)c1, Cn1nc(-c2ccccc2F)c2cc(C(=O)Nc3cccnc3)sc21, CCN(CC)CCCSc1ccc(-c2ccc(SCCCN(CC)CC)cc2)cc1, COCCCNc1sc(S(=O)(=O)c2ccccc2)nc1S(=O)(=O)c1ccc(C)cc1
